Consider eight molecules from PubChem BioAssay (Tox21).

Assay [1] in a line: Nuclear factor erythroid 2-related factor 2/antioxidant responsive element (Nrf2/ARE) small molecule agonists: qHTS cell viability counter screen in human keratinocytes (AID 1919968; active means well fitted curve in the direction sought with a large enough effect in the repeat runs; an effect the other way counts as inactive or inconclusive; further: nearly all actives have a fitted effect of over 55% in size; further: potency means the concentration at half of the fitted maximal effect). The method in brief: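 CellTiter-Fluor fluorescence, read 1 h after reagent, gave viability in the same wells as the ARE-luciferase assay. KeratinoSens cells (1,500/well) had 23 h compound exposure at 37 C/5% CO2 following 5 h plating.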

A short description of assay [2]: Nuclear factor erythroid 2-related factor 2/antioxidant responsive element (Nrf2/ARE) small molecule agonists: luciferase reporter gene qHTS assay in human keratinocytes (AID 1919969). Further: nearly all actives have a fitted effect of over 35% in size. A general note: Reporter assays use an easily measured gene product as a stand-in for the process of interest.
In assay [3] the target is Gonadotropin-releasing hormone receptor (Homo sapiens) (UniProt P30968). The experiment in a line: Human gonadotropin-releasing hormone receptor (GnRHR) small molecule agonists, calcium flux assay in GnRHR-HEK293 cells (AID 1920063). Further: nearly all actives have a fitted effect of over 35% in size. In outline: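 Agonist mode: compounds at 15 concentrations, in triplicate, went onto calcium dye-loaded GnRHR-HEK293 cells. Intracellular calcium was then followed as 480/540 nm fluorescence at 1 s intervals over 3 min.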
Chain of Gonadotropin-releasing hormone receptor (Homo sapiens) (P30968 whole entry, looked up): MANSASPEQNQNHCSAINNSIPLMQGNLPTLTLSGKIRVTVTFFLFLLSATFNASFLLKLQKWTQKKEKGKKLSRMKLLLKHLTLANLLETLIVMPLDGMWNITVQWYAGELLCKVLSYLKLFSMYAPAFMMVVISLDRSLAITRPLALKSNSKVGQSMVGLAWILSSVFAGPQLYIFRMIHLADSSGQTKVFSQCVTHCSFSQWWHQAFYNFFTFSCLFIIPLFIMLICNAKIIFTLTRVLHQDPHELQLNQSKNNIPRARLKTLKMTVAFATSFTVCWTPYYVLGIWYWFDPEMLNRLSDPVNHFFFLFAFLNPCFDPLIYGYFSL

For assay [4], the target named is KiSS-1 receptor (Homo sapiens) (UniProt Q969F8). Put plainly: Human kisspeptin (KISS1R) small molecule agonists, calcium flux assay in KISS1R-HEK293 cells (AID 1920064; active means well fitted curve in the direction sought with a large enough effect in the repeat runs; an effect the other way counts as inactive or inconclusive). In outline: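 Agonist mode: intracellular calcium rise tracked at 1 s intervals over 3 min (480/540 nm) immediately after compound addition to dye-loaded KISS1R-HEK293 stable cells. Each compound tested at 15 concentrations in triplicate.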
Chain of KiSS-1 receptor (Homo sapiens) (Q969F8 whole entry, looked up): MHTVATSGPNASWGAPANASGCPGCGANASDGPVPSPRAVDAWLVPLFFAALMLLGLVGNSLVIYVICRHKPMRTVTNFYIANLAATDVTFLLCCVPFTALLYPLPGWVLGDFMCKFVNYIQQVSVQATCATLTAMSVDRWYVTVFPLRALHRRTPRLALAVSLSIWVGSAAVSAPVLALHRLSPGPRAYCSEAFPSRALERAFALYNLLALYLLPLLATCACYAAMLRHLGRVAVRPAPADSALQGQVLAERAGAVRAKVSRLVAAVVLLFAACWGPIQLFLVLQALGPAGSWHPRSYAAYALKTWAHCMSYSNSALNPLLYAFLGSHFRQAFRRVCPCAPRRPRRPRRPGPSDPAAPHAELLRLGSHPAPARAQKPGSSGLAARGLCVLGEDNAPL

A short description of assay [5]: G protein-coupled receptor (GPCR) small molecule agonists, calcium flux assay: HEK293 wild type cell line counter screen (AID 1920065). The method in brief: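 Calcium flux counter screen: compound added in agonist mode at 15 concentrations in triplicate to dye-loaded parental HEK293 cells. Fluorescence (480/540) read kinetically for 3 min; ATP served as positive control.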
For orientation: Calcium flux is commonly read through the fluorescence of an indicator in the cells.

The nature of assay [6]: p53 small molecule agonists, cell-based qHTS assay with rat liver microsomes (AID 1963578). The method in brief:
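Quantitative HTS of the Tox21 10K library: p53RE-bla cells, rat liver microsomes plus NADPH at 0.5 mg/mL final each, 16 h at 37 C, beta-lactamase fluorescence detection.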
(In general: In qHTS, concentration-response curves come from the screen itself.)

Assay [7] can be described thus: p53 small molecule agonists, cell-based qHTS assay with rat liver microsomes: qHTS cell viability counter screen (AID 1963580). Further: nearly all actives have a fitted effect of over 45% in size. In outline:
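Counter screen for cytotoxicity under metabolic activation: rat liver microsomes and NADPH, 0.5 mg/mL final each, added with compounds to p53RE-bla HCT-116 cells; 16 h at 37 C, then ATP luminescence read.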

Assay [8] in a line: p53 small molecule agonists, cell-based qHTS assay: qHTS cell viability counter screen (AID 1963581). Further: nearly all actives have a fitted effect of over 45% in size. In outline: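 Counter screen read by CellTiter-Glo luminescence (ATP content, 30 min at room temperature), run in the same wells as the beta-lactamase reporter read. HCT-116 p53RE-bla cells saw compounds for 16 h at 37 C.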
Assay [9] in a line: p53 small molecule agonists, cell-based qHTS assay (AID 1963582; active means well fitted activation curve with a large enough effect in the signal ratio in the repeat runs, not every such curve was filed as active; the % refers to the signal ratio). In outline:
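Read-out is beta-lactamase FRET fluorescence after 2 h at room temperature with LiveBLAzer B/G substrate. p53 response element-bla cells were treated 16 h at 37 C with compounds in DMSO, added 5 h after seeding.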

For assay [10], the target named is 5-hydroxytryptamine receptor 2A (Homo sapiens) (UniProt P28223). Put plainly: 5-hydroxytryptamine receptor 2A (HTR2A) small molecule antagonists, cell-based qHTS assay (AID 1963586). Further: nearly all actives have a fitted effect of over 45% in size. The method in brief:
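CHO cells stably expressing human HTR2A were plated for 18 h at 37 C, then loaded with calcium dye for 1 h. Compounds were preincubated 5 min at room temperature before DOI (4 nM solution) was added. Kinetic fluorescence was read for 3 min.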

Assay [11] shares this target. Put plainly: 5-hydroxytryptamine receptor 2A (HTR2A) small molecule agonists, cell-based qHTS assay (AID 1963587). Further: nearly all actives have a fitted effect of over 30% in size. The method in brief:
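HTR2A-CHO cells, plated 18 h at 37 C/5% CO2, dye-loaded 1 h at 37 C; compounds in DMSO added by pin tool (agonist mode). Intracellular calcium flux read as kinetic fluorescence on FDSS over 2 min at 1 s intervals.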

The target of assay [12] is Muscarinic acetylcholine receptor M1 (Homo sapiens) (UniProt P11229). The experiment in a line: Cholinergic receptor muscarinic 1 (CHRM1) small molecule antagonists, cell-based qHTS assay (AID 1963588). Further: nearly all actives have a fitted effect of over 40% in size. The method in brief:
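Compounds were tested at 15 concentrations in three independent runs. Dye-loaded CHRM1-CHO cells were exposed 5 min at room temperature before stimulation by acetylcholine added at 50nM. Intracellular calcium was read kinetically on FDSS for 3 min.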

For assay [13] the target is unchanged. The experiment in a line: Cholinergic receptor muscarinic 1 (CHRM1) small molecule agonists, cell-based qHTS assay (AID 1963589). Further: nearly all actives have a fitted effect of over 35% in size. In outline: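 Agonist-mode calcium-flux screen: compounds at 15 concentrations, three independent runs, were pin-transferred onto dye-loaded human CHRM1-CHO cells. Fluorescence was then recorded kinetically every second over minutes.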

The nature of assay [14]: cAMP Responsive Elements (CRE) small molecule agonists, cell-based qHTS assay (AID 1963590). The method in brief: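 Agonist mode: compound added to CRE-bla HEK 293T cells (2,000/well, 18 h after plating) for 3 h at 37 C/5% CO2. Reporter activity detected via FRET beta-lactamase substrate, 2 h room-temperature loading.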
Assay [15] in a line: cAMP Responsive Elements (CRE) small molecule antagonists, cell-based qHTS assay (AID 1963591; active means well fitted inhibition curve with a large enough effect in the signal ratio in the repeat runs, not every such curve was filed as active; the % refers to the signal ratio). In outline: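 Antagonist mode: compounds are added alongside the adenylyl cyclase activator NKH477 (0.25 uM final) to CRE-bla HEK293T cells for 3 h. LiveBLAzer FRET substrate, 2 h at room temperature, reports bla expression.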
The target in assay [16] is D(2) dopamine receptor (Homo sapiens) (UniProt P14416). Put plainly: Dopamine D2 receptor (DRD2) small molecule agonists, cell-based qHTS assay (AID 1963594). Further: nearly all actives have a fitted effect of over 35% in size. The method in brief:
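HEK293 cells stably expressing DRD2 were cultured 24 h at 37 C, then given Ro20-1724 (0.1 mM final) and compounds for 10 min at room temperature. NKH477 (200nM) was then added for 30 min. cAMP was read by HTRF.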

The target is the same in assay [17]. Put plainly: Dopamine D2 receptor (DRD2) small molecule antagonists, cell-based qHTS assay (AID 1963595; active means well fitted inhibition curve with a large enough effect in the signal ratio in the repeat runs, with a control signal flat; the % refers to the signal ratio). The method in brief: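 Readout: HTRF cAMP, cAMP-d2 competing with cellular cAMP for anti-cAMP cryptate, read after 1 h. Cells: DRD2-HEK293. Conditions: 0.1 mM Ro20-1724, 12 nM quinpirole, 200 nM NKH477, 30 min RT.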
Assay [18] is described as follows: p53 small molecule agonists, cell-based qHTS assay with human liver microsomes: qHTS cell viability counter screen (AID 1963579). Further: nearly all actives have a fitted effect of over 45% in size. The method in brief: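 Viability of p53RE-bla cells is measured as CellTiter-Glo luminescence following a 16 h, 37 C incubation with compound, liver microsomes from human donors and NADPH.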
The target in assay [19] is Beta-2 adrenergic receptor (Homo sapiens) (UniProt P07550). The experiment in a line: Adrenergic beta2 receptor (ADRB2) small molecule antagonists, cell-based qHTS assay (AID 1963592). Further: series mostly up to about 92 µM; nearly all actives have a fitted effect of over 50% in size. The method in brief:
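Assay format: CHO-ADRB2 cells, 18-20hr seeding at 37C/5% CO2, then compound plus 1nM isoproterenol agonist mix for 0.5hr RT. Homogeneous time-resolved fluorescence cAMP detection after 1hr, expressed as 665/615 nm ratio.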

The target is the same in assay [20]. The experiment in a line: Adrenergic beta2 receptor (ADRB2) small molecule agonists, cell-based qHTS assay (AID 1963593).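 Further: CHO cells stably overexpressing human ADRB2.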 In outline:
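CHO cells stably over-expressing ADRB2 were plated overnight at 37C, then dosed with compounds plus a stimulation mix containing 100uM IBMX and 25uM Ro-20-1724 for 0.5hr at room temperature. cAMP was measured by HTRF competition, 1hr.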

Values without a mark were called inactive. Records with an inconclusive call do not appear. Active and inactive are the calls of the source. Unless noted, the call rests on the fitted dose curve.

Chain of D(2) dopamine receptor (Homo sapiens) (P14416 whole entry, looked up): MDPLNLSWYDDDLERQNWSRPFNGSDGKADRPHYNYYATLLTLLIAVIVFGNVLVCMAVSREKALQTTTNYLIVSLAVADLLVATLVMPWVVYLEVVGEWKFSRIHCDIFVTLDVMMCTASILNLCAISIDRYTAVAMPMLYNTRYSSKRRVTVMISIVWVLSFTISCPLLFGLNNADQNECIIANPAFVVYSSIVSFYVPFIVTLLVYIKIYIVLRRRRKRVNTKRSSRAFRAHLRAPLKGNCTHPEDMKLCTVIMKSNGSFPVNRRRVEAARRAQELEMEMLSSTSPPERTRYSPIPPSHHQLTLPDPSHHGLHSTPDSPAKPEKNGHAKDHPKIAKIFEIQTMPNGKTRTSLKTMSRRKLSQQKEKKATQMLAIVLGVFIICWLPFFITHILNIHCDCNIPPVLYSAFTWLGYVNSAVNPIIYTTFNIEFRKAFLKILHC
Chain of Muscarinic acetylcholine receptor M1 (Homo sapiens) (P11229 whole entry, looked up): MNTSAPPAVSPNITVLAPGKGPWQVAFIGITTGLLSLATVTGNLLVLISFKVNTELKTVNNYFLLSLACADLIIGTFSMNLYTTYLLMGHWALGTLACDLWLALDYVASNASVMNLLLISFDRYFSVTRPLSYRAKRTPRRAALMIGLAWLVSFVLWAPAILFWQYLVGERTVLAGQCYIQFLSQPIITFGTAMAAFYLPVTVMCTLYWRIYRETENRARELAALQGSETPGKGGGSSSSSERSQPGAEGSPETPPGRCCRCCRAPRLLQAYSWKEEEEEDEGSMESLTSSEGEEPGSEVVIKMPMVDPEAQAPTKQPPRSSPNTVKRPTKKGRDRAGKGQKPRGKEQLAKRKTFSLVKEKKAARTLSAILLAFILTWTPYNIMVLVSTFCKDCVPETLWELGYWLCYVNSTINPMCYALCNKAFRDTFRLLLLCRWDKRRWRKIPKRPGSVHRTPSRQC
Chain of 5-hydroxytryptamine receptor 2A (Homo sapiens) (P28223 whole entry, looked up): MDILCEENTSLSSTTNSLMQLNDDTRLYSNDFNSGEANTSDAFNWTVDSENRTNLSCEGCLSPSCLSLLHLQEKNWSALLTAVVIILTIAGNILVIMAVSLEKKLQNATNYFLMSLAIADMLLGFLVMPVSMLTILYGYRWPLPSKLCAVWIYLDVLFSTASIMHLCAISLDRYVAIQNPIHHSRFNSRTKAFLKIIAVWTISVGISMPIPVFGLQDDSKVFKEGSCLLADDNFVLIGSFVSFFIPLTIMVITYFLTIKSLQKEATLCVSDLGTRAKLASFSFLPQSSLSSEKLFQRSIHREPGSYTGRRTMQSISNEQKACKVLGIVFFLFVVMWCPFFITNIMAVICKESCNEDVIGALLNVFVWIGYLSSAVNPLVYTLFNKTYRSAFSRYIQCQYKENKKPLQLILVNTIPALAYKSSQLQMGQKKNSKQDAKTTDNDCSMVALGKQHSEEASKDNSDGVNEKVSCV
Chain of Beta-2 adrenergic receptor (Homo sapiens) (P07550 whole entry, looked up): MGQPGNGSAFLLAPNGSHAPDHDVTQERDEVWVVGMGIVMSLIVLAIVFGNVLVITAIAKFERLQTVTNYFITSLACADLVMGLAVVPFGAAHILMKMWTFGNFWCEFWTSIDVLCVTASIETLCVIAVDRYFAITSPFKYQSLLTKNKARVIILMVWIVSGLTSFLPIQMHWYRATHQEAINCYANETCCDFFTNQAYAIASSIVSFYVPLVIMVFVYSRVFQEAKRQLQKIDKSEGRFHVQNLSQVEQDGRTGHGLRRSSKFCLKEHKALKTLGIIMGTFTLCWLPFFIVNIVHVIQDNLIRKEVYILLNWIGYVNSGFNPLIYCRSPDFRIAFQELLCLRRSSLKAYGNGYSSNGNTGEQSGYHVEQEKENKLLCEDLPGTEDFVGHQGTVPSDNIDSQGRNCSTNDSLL

As for `Nc1c(I)cc(I)c(C(=O)N(CCC(=O)O)c2ccccc2)c1I`, the Potency result in [1], in assay [2], in assay [3], in [4], in [5] and in [6] was “inactive” throughout. Moreover, the Potency result in assay [7], in [8], in assay [9], in assay [10], in [11] and in assay [12] was “inactive” throughout. The Potency result in assay [13], in [14], in assay [15], in assay [16] and in [17] was “inactive” in each case.
Take `Cc1cc2c(cc1CC(=O)c1sccc1S(=O)(=O)Nc1onc(C)c1Cl)OCO2`: the Potency in assay [1] is 4.22 µM (active). In addition, the Potency result in assay [2], in assay [3], in assay [4], in [5], in assay [18] and in [7] was “inactive” each time. Further, the Potency result in assay [8], in assay [9], in assay [10], in [11], in [12] and in [13] was “inactive” in each case. Also, the Potency result in [14], in assay [15], in [19], in assay [20], in assay [16] and in assay [17] was “inactive” each time.
Consider `CCc1ncc(C)[nH]1`, for which the Potency result in [1], in assay [2], in assay [3], in assay [4], in assay [5] and in [6] was “inactive” each time. For the same molecule, the Potency entry in assay [8], in assay [9], in assay [10], in [11], in assay [12] and in assay [13] was “inactive” in each case. In addition, the Potency result in assay [14], in assay [19], in assay [20] and in assay [16] was “inactive” each time.
With `CCCCC=O`, the Potency entry in assay [1], in assay [2], in assay [3], in [4], in assay [5] and in assay [18] was “inactive” each time. Besides, the Potency entry in assay [7], in [8], in [10], in [11], in assay [12] and in [13] was “inactive” throughout. Besides, the Potency entry in assay [14], in [15], in [19], in [20], in [16] and in assay [17] was “inactive” each time.
Turning to `O=C1c2ccccc2C(=O)c2cc(S(=O)(=O)O)ccc21`, the Potency result in assay [1], in assay [2], in [3], in assay [4], in [5] and in assay [18] was “inactive” throughout. For the same molecule, the Potency entry in [7], in assay [8], in [10], in assay [11], in assay [12] and in [13] was “inactive” in each case. Also, the Potency entry in assay [14], in assay [15], in [19], in [20], in assay [16] and in [17] was “inactive” each time.
For `Cc1ccccc1N=C(N)N=C(N)N`, the Potency result in assay [1], in [2], in assay [3], in assay [4], in assay [5] and in assay [18] was “inactive” throughout. Further, the Potency entry in assay [7], in assay [8], in assay [10], in [11], in [12] and in [13] was “inactive” in each case. Further, the Potency result in assay [14], in assay [15], in assay [19], in assay [20], in assay [16] and in assay [17] was “inactive” each time.
As for `C=C[Si](OC)(OC)OC`, the Potency result in assay [1], in assay [2], in assay [3], in assay [4], in [5] and in assay [18] was “inactive” each time. Moreover, the Potency result in assay [7], in [8], in assay [10], in assay [11], in assay [12] and in assay [13] was “inactive” throughout. Moreover, the Potency result in [14], in assay [15], in assay [19], in [20], in assay [16] and in assay [17] was “inactive” each time.
With `CC(O)CC(C)O` (configuration not stated), the Potency result in [1], in assay [2], in [3], in assay [4], in [5] and in assay [18] was “inactive” throughout. Also, the Potency result in assay [7], in assay [8], in assay [10], in assay [11], in [12] and in assay [13] was “inactive” each time. For the same molecule, the Potency entry in [14], in assay [15], in assay [19], in [20], in assay [16] and in [17] was “inactive” throughout.
